PubChem BioAssay (NCATS)
Values joined by “and” are separate entries in the source; they are usually repeats but may differ in a detail not shown here. Equal entries are not always repeated. Inconclusive results are not listed. Entries that show only a call come without a potency. Some compounds were tested as several samples or in several runs, with calls that do not always agree. Active and inactive are the calls of the source. Calls follow the shape of the dose curve; as a rule, active = well fitted curve in the direction sought with a large enough effect; inconclusive = small, poorly fitted or top-dose-only effect, or another doubt; inactive = no such curve, though single readings can be large; an effect the other way counts as inactive or inconclusive.

How the values were obtained:
[1] = biological target: Glutathione peroxidase 1 (Homo sapiens) (UniProt P07203); test: Primary qHTS Assay for Inhibitors of Recombinant Selenoprotein Glutathione Peroxidase 1 (GPX1) (AID 1845191); also: nearly all actives have a fitted effect of over 65% in size; also: potency is read from the fitted curve at half-maximal effect
Outline: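 Recombinant GPX1 (10 nM final) was preincubated with compound for 30 min at room temperature, then reacted with 1 mM GSH, 0.5 mM CHP, 0.5 mM NADPH and 100 nM glutathione reductase; NADPH fluorescence (340/450 nm) was read at 0 and 15 min.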

[2] = biological target: Phospholipid hydroperoxide glutathione peroxidase GPX4 (Homo sapiens) (UniProt P36969); test: Primary qHTS Assay for Inhibitors of Recombinant Selenoprotein Glutathione Peroxidase 4 (GPX4) (AID 1845192); also: nearly all actives have a fitted effect of over 65% in size; also: potency is read from the fitted curve at half-maximal effect
Outline: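 GR-coupled readout: 100 nM GR, 1 mM GSH, 0.5 mM NADPH; NADPH fluorescence (ex 340/em 450 nm) read at t=0 and after 15 min RT. GPX4 200 nM, preincubated 30 min with compound; substrate 0.5 mM CHP.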

[3] = biological target: Luciferin 4-monooxygenase (Photinus pyralis) (UniProt P08659); test: Primary firefly luciferase (FLuc) qHTS assay for identification of artifact compounds. (AID 1845220); also: nearly all actives have a fitted effect of over 60% in size; also: potency is read from the fitted curve at half-maximal effect
Outline: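 In this counter-screen for luciferase artifacts, test compounds met substrate (10 uM each luciferin and ATP) before 10 nM enzyme started the reaction. Light output was measured 5 min later.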

[4] = Primary fluorescence-based thiol-reactive (MSTI) qHTS assay for identification of artifact compounds. (AID 1845221); also: nearly all actives have a fitted effect of over 65% in size; also: potency is read from the fitted curve at half-maximal effect
Outline: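 In PBS pH 7.4 with 2% DMSO, each compound met 4 uM MSTI for one hour at ambient temperature, shielded from light, before fluorescence detection.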

[5] = test system: Nanoluciferase (engineered Oplophorus gracilirostris luciferase); test: Primary Nanoluciferase (NLuc) qHTS assay for identification of artifact compounds. (AID 1845222);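 also: NLuc secreted into diluted conditioned medium of S16 cells; series mostly up to about 54 µM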
Outline: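 Using secreted nanoluciferase in S16 culture medium (0.22 um filtered, 1:55 dilution), compounds were preincubated 15 min at RT. Signal was generated with Nano-Glo reagent (1:100) over 5 min.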

[6] = Primary redox qHTS assay for identification of artifact compounds. (AID 1845223)
Outline: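 Amplex Red (25 uM) and HRP (250 mU/mL) in HBSS, with compounds for 15 min, then 250 uM DTT for 30 min, room temperature, dark. Fluorescence 525/598 nm read; normalized to DMSO and 10 uM DA3003; Hill fit.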

[7] = Quantitative High-Throughput drug screen in 47 multiple myeloma cell lines against the NCATS MIPE library collection: Karpas620_DSMZ cell viability assay (AID 1918959); also: nearly all actives have a fitted effect of over 30% in size; also: potency is read from the fitted curve at half-maximal effect
Outline: (§1)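 Viability readout: CellTiter-Glo luminescence following 5 min room-temperature incubation with reagent. Prior exposure: 48 h, 37C, humidified 5% CO2, 500 cells per well.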

[8] = Quantitative High-Throughput drug screen in 47 multiple myeloma cell lines against the NCATS MIPE library collection: Delta47_JCRB cell viability assay (AID 1918925; also: nearly all actives have a fitted effect of over 45% in size; also: potency is read from the fitted curve at half-maximal effect)
Outline: (§2)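 We plated 500 myeloma cells per well, pinned in MIPE 4.0 compounds, and incubated for 48 hours at 37C. ATP was then quantified with CellTiter-Glo, with DMSO and media-only wells defining 100% and 0%.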

[9] = Quantitative High-Throughput drug screen in 47 multiple myeloma cell lines against the NCATS MIPE library collection: EJM_DSMZ cell viability assay (AID 1918926; also: nearly all actives have a fitted effect of over 30% in size; also: potency is read from the fitted curve at half-maximal effect)
Outline: as §2

[10] = Quantitative High-Throughput drug screen in 47 multiple myeloma cell lines against the NCATS MIPE library collection: AMO1_DSMZ cell viability assay (AID 1918927; also: nearly all actives have a fitted effect of over 30% in size; also: potency is read from the fitted curve at half-maximal effect)
Outline: as §2

[11] = Quantitative High-Throughput drug screen in 47 multiple myeloma cell lines against the NCATS MIPE library collection: FR4_PLB cell viability assay (AID 1918924; also: nearly all actives have a fitted effect of over 35% in size; also: potency is read from the fitted curve at half-maximal effect)
Outline: as §1

[12] = Quantitative High-Throughput drug screen in 47 multiple myeloma cell lines against the NCATS MIPE library collection: ARD_JJKsccE7 cell viability assay (AID 1918929; also: potency is read from the fitted curve at half-maximal effect)
Outline: as §2

[13] = Quantitative High-Throughput drug screen in 47 multiple myeloma cell lines against the NCATS MIPE library collection: ARP1_JJKsccF8 cell viability assay (AID 1918928; also: nearly all actives have a fitted effect of over 40% in size; also: potency is read from the fitted curve at half-maximal effect)
Outline: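 Myeloma cells at 500 per well in 1536-well format treated with MIPE 4.0 library by pin transfer for 48 h at 37C, 5% CO2. Viability from ATP luminescence (CellTiter-Glo), normalized to DMSO (100%) and media-only (0%) wells.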

[14] = biological target: Metallo-beta-lactamase type 2 (Klebsiella pneumoniae) (UniProt C7C422); test: qHTS to identify inhibitors of the New Delhi Metallo-beta-lactamase (NDM): assay validation screen against the NCATS LOPAC Collection (AID 1794843);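 also: nitrocefin turnover by NDM-1 measured as 485 nm absorbance at plateau; series mostly up to about 38 µM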
Outline: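 NDM-1 at 2 nM final in 50 mM HEPES pH 7.0, 1 uM ZnSO4, 0.01% Tween20, preincubated with LOPAC compounds pinned in DMSO; 50 uM nitrocefin (stock) added. Hydrolysis read as absorbance at 485 nm in the plateau phase.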

Sequence of Glutathione peroxidase 1 (Homo sapiens) (P07203 whole entry, looked up): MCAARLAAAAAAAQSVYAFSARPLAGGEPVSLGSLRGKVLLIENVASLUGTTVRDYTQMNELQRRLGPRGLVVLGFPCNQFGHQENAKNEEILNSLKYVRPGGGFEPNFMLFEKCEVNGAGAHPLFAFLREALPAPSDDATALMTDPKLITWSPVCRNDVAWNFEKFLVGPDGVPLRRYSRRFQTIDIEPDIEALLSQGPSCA
Sequence of Phospholipid hydroperoxide glutathione peroxidase GPX4 (Homo sapiens) (P36969 whole entry, looked up): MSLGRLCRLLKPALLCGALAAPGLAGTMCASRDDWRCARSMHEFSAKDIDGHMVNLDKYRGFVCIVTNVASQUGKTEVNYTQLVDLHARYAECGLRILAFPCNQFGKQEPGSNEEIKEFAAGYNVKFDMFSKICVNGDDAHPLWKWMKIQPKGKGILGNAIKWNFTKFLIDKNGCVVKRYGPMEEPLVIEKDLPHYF
Sequence of Metallo-beta-lactamase type 2 (Klebsiella pneumoniae) (C7C422 whole entry, looked up): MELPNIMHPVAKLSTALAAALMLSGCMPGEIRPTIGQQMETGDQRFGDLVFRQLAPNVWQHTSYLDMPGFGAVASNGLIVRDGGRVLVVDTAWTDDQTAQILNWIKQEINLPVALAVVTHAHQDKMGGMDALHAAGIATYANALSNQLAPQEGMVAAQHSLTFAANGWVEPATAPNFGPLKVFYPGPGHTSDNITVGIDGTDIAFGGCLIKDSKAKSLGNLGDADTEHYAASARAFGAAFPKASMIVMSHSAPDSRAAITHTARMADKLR

Compound	Potency [1]	Potency [2]	Potency [3]	Potency [4]	Potency [5]	outcome [6]	Potency [7]	Potency [8]	Potency [9]	Potency [10]	Potency [11]	Potency [12]	Potency [13]	Potency [14]
CC(C)(C)Cn1c(N)nc2ccc(-c3[nH]c(C(C)(C)C)nc3-c3ccc(F)cc3)nc21	16.1 µM (active)	inactive and 9.04 µM (active)	inactive	1.89 µM (active)	inactive	inactive	inactive							
CS(=O)c1ccc(-c2nc(-c3ccc(F)cc3)c(-c3ccncc3)[nH]2)cc1 (configuration not stated)	inactive	25.5 µM (active)	inactive	inactive	inactive	inactive	34 µM (active)	13.6 µM (active)	10.8 µM (active)	30.3 µM (active)				
COc1cc2c(cc1OC)CN(CCc1ccc(NC(=O)c3cc(OC)c(OC)cc3NC(=O)c3cnc4ccccc4c3)cc1)CC2	inactive	inactive	inactive	inactive	inactive	inactive	inactive	13.2 µM (active)	inactive	inactive	inactive	inactive		
NC(=O)c1cnc(-c2ccc(C3(N)CCC3)cc2)c(-c2ccccc2)c1	inactive	inactive	inactive	inactive	inactive	inactive		6.62 µM (active)	1.66 µM (active)		inactive		8.33 µM (active)	
CC[C@]1(O)C[C@@H]2CN(CCc3c([nH]c4ccccc34)[C@@](C(=O)OC)(c3cc4c(cc3OC)N(C)[C@H]3[C@@](O)(C(=O)OC)[C@H](OC(C)=O)[C@]5(CC)C=CCN6CC[C@]43[C@@H]65)C2)C1	inactive	inactive	inactive		inactive									
NC(=O)c1cccc(-c2cc(Nc3ccc(OC(F)(F)F)cc3)ncn2)c1	inactive	inactive	inactive	inactive	inactive	inactive	26.4 µM (active)	18.7 µM (active)		18.7 µM (active)		14.8 µM (active)		
Cc1ccccc1C(C(=O)NC1CCCCC1)N(C(=O)Cn1ccnc1C)c1cccc(F)c1 (configuration not stated)	inactive	inactive	inactive	inactive	inactive	inactive	inactive	11.8 µM (active)					inactive	
CC1(C)CCC(CN2CCN(c3ccc(C(=O)NS(=O)(=O)c4ccc(NCC5CCOCC5)c([N+](=O)[O-])c4)c(Oc4cnc5[nH]ccc5c4)c3)CC2)=C(c2ccc(Cl)cc2)C1	inactive and 6.4 µM (active)	inactive and 3.16 µM (active)	inactive	inactive	inactive	inactive	0.332 µM (active)		20.9 µM (active)	9.35 µM (active)	20.9 µM (active)		23.5 µM (active)	
O=C(CCN1CCN(C(=O)OCc2cc(Cl)cc(Cl)c2)CC1)c1ccc2[nH]c(=O)oc2c1	inactive	inactive	inactive	inactive	inactive	inactive			inactive	1.18 µM (active)	inactive		inactive	
Cc1nc(N)sc1-c1ccnc(Nc2ccc(N3CCOCC3)cc2)n1	inactive	inactive	5.36 µM (active)	1.5 µM (active)	inactive	inactive	20.9 µM (active)	10.5 µM (active)	18.7 µM (active)	2.64 µM (active)	14.8 µM (active)	5.26 µM (active)	8.33 µM (active)	
O=c1[nH]cnc2c1ncn2[C@H]1CC[C@@H](CO)O1	inactive	inactive	inactive	inactive	inactive	inactive	inactive		inactive	inactive	inactive		inactive	
COc1ccc(Cc2nccc3cc(OC)c(OC)cc23)cc1OC											inactive			inactive
Cn1c(N2CCCCS2(=O)=O)nc(C(=O)NCc2ccc(F)cc2)c(O)c1=O	inactive	inactive	inactive	1.34 µM (active)	inactive	inactive		inactive	inactive					
CS(=O)(=O)N(Cc1ccco1)CC(O)Cn1c2ccccc2c2ccccc21 (configuration not stated)	inactive	inactive	inactive	inactive	inactive	inactive	inactive				inactive		inactive	
CC(C)(C)NC(=O)Nc1cccc(Nc2ncc(F)c(NC(C)(C)CO)n2)c1	inactive	inactive	inactive	inactive	inactive	inactive	inactive		inactive	14.8 µM (active)	inactive		10.5 µM (active)	
CN(C)CCC(c1ccccc1)c1ccccn1 (configuration not stated)		inactive	inactive		inactive	inactive								inactive
O=C(Nc1cccc(Br)c1)c1cccc(S(=O)(=O)N2CCCCCC2)c1	inactive	inactive	inactive	inactive	inactive	inactive	20.9 µM (active)	18.7 µM (active)				16.6 µM (active)		
CNC(=O)c1ccc2cc(C3(O)CCn4cncc43)ccc2c1 (configuration not stated)	inactive	inactive	inactive	inactive	inactive	inactive		inactive	inactive		inactive	inactive	inactive	
CN[C@@H](C)C(=O)N[C@H]1CN(C(=O)CC(C)C)CC[C@H]2CC[C@@H](C(=O)NC(c3ccccc3)c3ccccc3)N2C1=O	inactive	inactive	inactive	inactive	inactive	inactive	1.18 µM (active)		16.6 µM (active)	2.96 µM (active)				
COc1ccc2c(Oc3ccc(NC(=O)c4c(C)n(CC(C)(C)O)n(-c5ccccc5)c4=O)nc3)ccnc2c1	inactive	inactive	inactive	inactive	inactive		inactive				20.9 µM (active)			

Compound	Potency [1]	Potency [2]	Potency [3]	Potency [4]	Potency [5]	outcome [6]	Potency [7]	Potency [8]	Potency [9]	Potency [10]	Potency [11]	Potency [12]	Potency [13]	Potency [14]
COc1ncc(-c2ccc3nccc(-c4ccnnc4)c3c2)cc1NS(=O)(=O)c1ccc(F)cc1F	inactive	inactive	inactive	inactive	inactive	inactive				0.0469 µM (active)	0.0132 µM (active)			
CN1[C@@H]2CCC[C@@H]1CC(NC(=O)c1nn(C)c3ccccc13)C2 (some centres not stated)	inactive	inactive					inactive	inactive	inactive	inactive	inactive			
c1ccc2c(Cc3c[nH]c4ccccc34)c[nH]c2c1	inactive	inactive					9.35 µM (active)	0.935 µM (active)	1.48 µM (active)	8.33 µM (active)	20.9 µM (active)	inactive	20.9 µM (active)	
CC(=O)N(C)C1(c2ccccc2)CCN(CCC[C@]2(c3ccc(Cl)c(Cl)c3)CCCN(C(=O)c3ccccc3)C2)CC1	inactive		inactive	inactive	inactive	inactive	16.6 µM (active)	10.5 µM (active)	20.9 µM (active)	10.5 µM (active)		20.9 µM (active)		
CC(C)n1cnc2c(NCCCCCCNC(=O)OC(C)(C)C)nc(NCCO)nc21	inactive	inactive						14.8 µM (active)	20.9 µM (active)	4.69 µM (active)		5.9 µM (active)		
O=C(Nc1ccccc1-c1cn2c(CN3CCNCC3)csc2n1)c1cnc2ccccc2n1	inactive	inactive		inactive	inactive	inactive	inactive	4.69 µM (active)	20.9 µM (active)		9.35 µM (active)	inactive	23.5 µM (active)	
Cc1ccc(Nc2cc(-c3cccc(N4C(=O)c5ccccc5C4=O)c3)ncn2)cc1NS(C)(=O)=O	inactive		inactive	inactive	inactive	inactive		14.8 µM (active)	26.4 µM (active)	18.7 µM (active)		20.9 µM (active)		
CO[C@H]1C[C@@H]2CC[C@@H](C)[C@@](O)(O2)C(=O)C(=O)N2CCCC[C@@H]2C(=O)O[C@H]([C@@H](C)C[C@@H]2CC[C@H](O)[C@H](OC)C2)CC(=O)[C@H](C)C=C(C)[C@@H](O)[C@@H](OC)C(=O)[C@H](C)C[C@H](C)C=CC=CC=C1C	inactive	inactive					16.6 µM (active)							
NC(CO)(CO)CCc1ccc(Sc2cccc(OCc3ccccc3)c2)cc1Cl	inactive	inactive					16.6 µM (active)	9.35 µM (active)		20.9 µM (active)			23.5 µM (active)	
Cc1ccc(C(C)(O)c2nc3ccccc3s2)c(C)c1 (configuration not stated)	inactive	inactive					inactive	inactive		20.9 µM (active)		inactive	inactive	
Clc1cc(Cl)cc(CNc2ncncc2-c2ccc3c(c2)OCO3)c1	inactive	inactive						11.8 µM (active)		7.43 µM (active)	14.8 µM (active)	16.6 µM (active)		
CC(C(=O)O)c1ccc(-c2ccccc2)c(F)c1 (configuration not stated)	inactive	inactive					inactive		13.2 µM (active)		inactive	inactive		
O=C(N[C@@H](c1ccccc1)[C@@H]1CCCCN1)c1cccc(C(F)(F)F)c1Cl	inactive	inactive					inactive	14.8 µM (active)	18.7 µM (active)		inactive			
O=C(Nc1ccccc1Br)N[C@@H]1CCN(c2ccc(C(F)(F)F)cn2)C1	inactive	inactive									inactive			
CC(C)OC(=O)C(C)(C)Oc1ccc(C(=O)c2ccc(Cl)cc2)cc1	inactive	inactive					inactive		10.5 µM (active)	inactive		inactive		
CNC1CCC(N(Cc2cccc(-c3ccncc3)c2)C(=O)c2sc3c(F)ccc(F)c3c2Cl)CC1 (configuration not stated)	inactive		inactive	inactive	inactive	inactive	16.6 µM (active)	16.6 µM (active)		23.5 µM (active)	14.8 µM (active)		16.6 µM (active)	
COc1cc2ncnc(-n3nc(-c4ccccn4)nc3N)c2cc1OC	inactive		inactive	inactive	inactive	inactive	0.418 µM (active)	1.48 µM (active)	14.8 µM (active)	inactive	11.8 µM (active)	0.743 µM (active)		
CC(C)(C)COc1ccc(-n2cc(C(=O)O)cn2)cc1C#N	inactive	inactive					inactive	inactive	inactive	inactive	inactive	inactive	inactive	
N#Cc1ccc(NC(=O)Nc2ccccc2Br)c2n[nH]nc12	inactive	inactive					13.2 µM (active)			14.8 µM (active)	inactive		inactive	
